Measurements taken from the supplement of paper PMC6555819.

How the values were obtained:
Experiment in all cases: PBM binding z-score (relative to random genomic background probes); higher = stronger binding; sequences stand for … in GC…GCGATTGACAGCGTAGAATGAAGG
[1] = tested on: RARb homodimer (NR concentration 270 nM)
Method in brief: (§1)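 Binding buffer was PBS pH 7.4 with 2% milk, 0.02% Triton X-100, 1 mM DTT, 0.2 mg/mL BSA and 0.4 mg/ml salmon testes DNA. In it, ligand-free nuclear receptor dimers were incubated 1 h on custom Agilent 4×180K protein-binding microarrays carrying double-stranded probes. Antibodies against each partner (one per run) detected binding, and z-scores were calculated against random background probes after regression normalization of scanned fluorescence.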

[2] = tested on: RARg:RXRa (NR concentration 270 nM, RXRa partner concentration 90 nM)
Method in brief: as §1

[3] = tested on: RARg homodimer (NR concentration 270 nM)
Method in brief: as §1

[4] = tested on: RXRa DBDmut IVT, anti-RXR (DBD mutation: RXRa K156A/R161A, NR concentration 90 nM)
Method in brief: as §1

[5] = tested on: RXRa homodimer (NR concentration 180 nM)
Method in brief: as §1

[6] = tested on: THRa:RXRa (NR concentration 90 nM, RXRa partner concentration 90 nM)
Method in brief: as §1

[7] = tested on: THRa homodimer (NR concentration 90 nM)
Method in brief: as §1

[8] = tested on: VDR homodimer (NR concentration 270 nM)
Method in brief: as §1

Sequence | PBM binding z-score [1] | PBM binding z-score [2] | PBM binding z-score [3] | PBM binding z-score [4] | PBM binding z-score [5] | PBM binding z-score [6] | PBM binding z-score [7] | PBM binding z-score [8]
ACTGACGGGTCAACGAGGTTATAGCACGCGTATA | 3.27 | 4.88 | 4.97 | 1.69 | 5.11 | 3.63 | 0.781 | 3.7
CGTCAATGTTCAACTAAGGTAACGTAAAGCACGC | 0.643 | 0.459 | 0.531 | 0.651 | 0.456 | 3.46 | 2.04 | 0.309
CCTGCTAGCTCAATGGTCAGCTAAAGCAGCTCGC | 0.464 | -0.547 | -0.75 | 0.0586 | -0.756 | -0.535 | -0.555 | -0.94
TCTCGGAGGACACGAAAGGTCAAAGCTCGACATC | 5.19 | 5.82 | 6.04 | 1.63 | 5.82 | 4.18 | 1.76 | 2.51
TAGCCTAGGTCATGTGGGCCAGTATAGTGTCGGC | 3.33 | 3.77 | 4.65 | 0.816 | 3.13 | 2.97 | 1.48 | 0.672
TTACCAAGGTGAGCGGAGGTCGTTGATCCAACTC | 1.72 | 1.31 | 1.18 | -0.227 | 1.44 | 3.73 | 0.656 | 0.886
ACTAGTTGGTTAGCTGAGGTCACACACAATTCGG | 4.12 | 3.62 | 3.42 | 1.62 | 3.95 | 4.7 | 5.36 | 3.78
CCTGCTAGGTCAATGGTCAGCTTAAGCAGCTCGC | 3.14 | 3.62 | 4.2 | 2 | 2.25 | 2.31 | 0.712 | 0.066
TAGCCAAGGTCATGCGGGCCAGTATAGTGTCGGC | 4.42 | 5.81 | 5.79 | 2.88 | 5.47 | 4.14 | 2.91 | 3.39
TAGCCTAGGTCAATCAGGGGCCAGTATAGAAAGC | 3.1 | 5.75 | 4.13 | 0.358 | 2.51 | 3.22 | 0.496 | 0.332
TCTTGTAGATCAGCTGGTTAAGAAAGCTGGCCAA | -0.771 | -0.465 | -0.758 | 0.269 | -0.351 | -0.515 | -1.3 | -0.694
AGTCAAAGTTCAGGACGAGGTAACGGAAAGCACG | 3.17 | 4.69 | 4.86 | 2.73 | 2.96 | 3.79 | 1.74 | 1.79
CTACCAAGGTGTACAAGGTCGTTGATTACTATTC | 1.21 | 0.657 | 0.16 | 1.14 | 0.934 | 1.99 | 1.32 | 2.13
GCTATTAGTTGAAAGAGCAACCGAATGATTCTCG | -0.533 | -0.181 | 0.242 | 0.464 | 0.226 | -0.376 | -0.896 | -0.22
TCATATAGGTAAAAGGTGTAAGTCGGTGTGGTAA | 0.36 | 0.32 | 0.0311 | 1.55 | 0.644 | 0.0897 | -0.167 | 0.313
TGTCAAAGTGCAAAGGTAACGTAAGTATCCACAC | 1.33 | 2.55 | 1.78 | 0.968 | 2.55 | 1.94 | -0.723 | 0.351
ATCTCTAGGTAAAACTTCAGTGAATCCCGAGGAT | -0.785 | 0.396 | 0.43 | -0.375 | 0.101 | 0.283 | -0.319 | -0.455
CCTACTGGGCCTAAAAGGTCATTGATGCCGATAA | 4.24 | 4.67 | 3.93 | 0.753 | 4.91 | 3.08 | 0.544 | 2.73
AGAATGAGGCTATACGTAGATCAGGGAAGAAAGT | -0.0625 | 0.222 | 0.232 | -0.0879 | -0.0272 | 0.084 | -0.165 | -0.0917
CCGAGTAGGTTATGGGGCCTTCAGGCAACGGTGA | 0.593 | 0.0658 | 0.0449 | -0.932 | 0.358 | 0.547 | 0.292 | 0.0348
GCTAACGGGTCAAAGGTTATAGCATGAATAGAAT | 3.09 | 6.57 | 4.55 | 1.87 | 8.85 | 3.65 | -0.286 | 1.33
CCTGCTAGGTCATGGACAGCTAATCTACAGTATG | 2.73 | 4 | 4.68 | 1.85 | 3.17 | 2.9 | 0.931 | 0.0193
TCATATAGGTAATACAGGTGACAGTCGGCATCTA | 0.657 | 0.874 | 0.762 | 1.5 | 1.08 | 0.809 | 0.0912 | -0.0475
TCTAGCAGGCCAGAGGGTCAATCAAGAGGTACGG | 2.63 | 2.97 | 2.14 | -0.246 | 2.87 | 1.62 | -0.729 | 0.802
TTACCAAGGTGAAAGCTCGTTGATGCACGCCTTG | 0.13 | 0.342 | 0.28 | -0.23 | 0.617 | 1.38 | 0.107 | -0.644
TCGAGTAGGTAACCAATGGGGCATTCAGCTTTCT | -0.0946 | -0.146 | -0.427 | 0.00393 | 0.0647 | 0.124 | -0.752 | -0.729
TCGAGTAGGTTACCAATGGGGCATACAGCTTTCT | 0.633 | 1.41 | 0.627 | 0.223 | 1.01 | 0.248 | -0.753 | -0.212
TCTGCTAGGCCAACGATGGTCAGCTAATCTGCTA | 0.00128 | -0.269 | 0.329 | -0.26 | -0.518 | -0.441 | -1.26 | -1.49
